# Results: ChEMBL document CHEMBL4513216, “Probing the Open Global Health Chemical Diversity Library for Multistage-Active Starting Points for Next-Generation Antimalarials” (ACS Infect Dis, 2020)
# The campaign covered roughly 69,000 compounds. About 8,600 (12%) showed an effect of 50% or more. The entries come from a sample that favours strong results as a whole.
# System: Plasmodium berghei
# Assay: Screen against P. berghei liver stage (PbLuc), transformed with Luciferase, at 10uM
# Type: functional, HepG2
# Conditions: tested at 10 uM
row,SMILES,INHIBITION
1,N[C@H]1CN(S(=O)(=O)c2cccnc2)C[C@@H]1C1CC1,1.98%
2,Cc1c[nH]nc1C1CCN(c2cnccn2)C1 (stereo not given),9.745%
3,CN(c1ncc(C(=O)NCc2ccccc2)c(N)n1)C1CCCCC1,63.6%
4,Cc1nnc2n1CCN(Cc1ncc(-c3ccccc3)o1)C2,-25.4%
5,Cc1ccc(C(=O)N2C[C@@H](N3CCN(C)CC3)[C@H]3OCCC[C@H]32)cn1,10.4%
6,CNC(=O)C1CN(C(=O)COc2ccccc2)Cc2cn(C)nc21 (stereo not given),42.6%
7,CCOc1cc(C)nc(N2CCN(C(=O)c3cnc[nH]3)CC2)n1,-3.2%
8,CCCn1cc(C(=O)n2nc(C)cc2C)c(S(=O)(=O)N2CCSCC2)n1,0%
9,COc1ccc(-c2cnc3c(c2)CN(C2CC2)C(=O)CCN3)cc1,7.09%
10,COCC(=O)N1CCC2(CC1)CC(OC)c1ccc(F)cc12 (stereo not given),42.1%
11,CCC(=O)N1CCC(Cc2ccccc2-c2ccncc2)(C(N)=O)C1 (stereo not given),7.52%
12,Cc1cc(CC(C)Nc2nc(-c3cccnc3)nc3c2CNC3)[nH]n1 (stereo not given),47.4%
13,Cc1ccc(CN2CCc3[nH]nc(C(=O)N4CCNC(=O)C4)c3C2)s1,18.7%
14,CN1CCC(N2CC[C@H](c3nc4ccc(C(F)(F)F)cc4[nH]3)C2)CC1,24.3%
15,Cc1nnsc1C(=O)N1CCN(C(=O)C2CCC2)[C@@H]2CS(=O)(=O)C[C@@H]21,47.2%
16,Cc1nnc(SCCC(=O)N(C)Cc2c(F)cccc2Cl)[nH]1,-1.25%
17,O=C(NCCc1nncn1C1CC1)C1SCCc2ccccc21 (stereo not given),-4.13%
18,CCOc1ccccc1-n1c(C2CCC2)n[nH]c1=O,-27.5%
19,CC1CN(CC(=O)NC2CCOCC2)CCN1Cc1nccn1C (stereo not given),29.305%
20,CCCc1ccc(N2CCN(Cc3nc4ccccc4n3C)CC2)cc1,25.8%
21,Cc1nc(NCC2CC2)nc2c1COCC21CCNC1 (stereo not given),38.1%
22,Cc1cc(C)nc(N2CCOC(C)(C(=O)N(C)C)C2)n1 (stereo not given),-11.4%

row,SMILES,INHIBITION
1,O=S(=O)(NC[C@]12COC[C@H]1CN(CCc1ccccc1)C2)C1CC1,24.9%
2,O=C(NCCn1nc(C2CCNC2)c2cccnc21)C1CC1 (stereo not given),13.5%
3,COc1ccc2c(c1)c(-c1nc(C)ncc1CN)cn2C,27.6%
4,COCCc1noc(CN2CCCC2c2c(C)nn(C)c2OC)n1 (stereo not given),17.4%
5,CCSCc1nc(O)c2nnn(C3CCN(Cc4ccco4)CC3)c2n1,32.5%
6,COc1ccc(OC)c(C2CCN(C3CCOCC3)C2)c1 (stereo not given),-68.6%
7,CCc1nc(C2CCCN2C(=O)c2nccnc2N)no1 (stereo not given),-3.18%
8,Cc1cccc(CN2CC[C@H]3C[C@@H](C)O[C@@H]3C2)n1,76.5%
9,COc1cc(CNCCn2cccn2)c2c(c1)CC(C)O2 (stereo not given),75.2%
10,Cc1cn(Cc2ccc(F)c(F)c2)nc1N,70.8%
11,CC(=O)N(Cc1noc(C2CC2)n1)C1CCN(CC(=O)NC2CC2)C1 (stereo not given),-11.9%
12,CCc1nc(C2CCCN2C(=O)c2ccc3c(c2)[nH]c(=O)n3C)no1 (stereo not given),-21.7%
13,O=C1CCC(=O)N1c1nn(Cc2ccccc2Cl)cc1Cl,20.4%
14,CCc1nc(C)c(C(=O)NCCNc2ncnc3sccc23)s1,93.3%
15,Cc1ccc(C2CN(CCS(=O)(=O)C(C)C)CCO2)c(C)c1 (stereo not given),30.7%
16,CN1CC2(CCN(Cc3ccoc3)CC2)COc2ccccc2S1(=O)=O,13.7%
17,CN(CCNC(=O)c1ccnc(-n2ccnc2)c1)C1CC1,-3.83%
18,COCCN1C[C@@H]2CN(c3ncccn3)C[C@@H]2C1=O,-14.6%
19,O=C(O)CCC(=O)N1CCN(CC2CC2)c2ncccc2C1,82%
20,Cc1nc(C)n(C2CCCN(C(=O)c3cccc4[nH]ncc34)C2)n1 (stereo not given),-50.8%
21,CCN(CC)C(=O)c1ccc(-c2ccsc2)nc1C,-6.53%
22,Cn1nc(C2CCCN(Cc3cccs3)C2)c2nccnc21 (stereo not given),-0.902%

row,SMILES,INHIBITION
1,CNc1cc(N2CCCC2CNCc2csc(C(C)C)n2)ncn1 (stereo not given),46.2%
2,CC(C)(C)c1n[nH]c(C2CN(Cc3nnc(C4CC4)o3)CCO2)n1 (stereo not given),-3.2%
3,CNCC(=O)Nc1cccc(-c2cnc(NCCS(C)(=O)=O)nc2)c1,45.6%
4,CCOCc1cccc(NC(=O)C2COCCO2)c1 (stereo not given),59.3%
5,NC(=O)[C@@H]1CCCN1C(=O)c1cn(C/C=C/c2ccccc2)nn1,57.1%
6,Cc1noc(CN(Cc2cccs2)C2CC2)n1,47.3%
7,Cc1cccc(C(=O)N2CCN(C(=O)Cc3ccccn3)CC2)c1C,31.8%
8,Cc1ccc(C)c(OCC(O)CN(C)CC(=O)Nc2cc(C)on2)c1 (stereo not given),84.3%
9,CCC(CC)c1cc(CNC(=O)N2CCCC(N(C)C)C2)on1 (stereo not given),-34%
10,c1ncn(CC2CCCN(Cc3nnc(C4CC4)o3)C2)n1 (stereo not given),-0.74%
11,O=C(NCc1nnc2n1CCCC2)c1cn(-c2ccccc2)nn1,36.4%
12,COCCN(CCOC)C(=O)c1cccc(Cn2nc(C)cc2C)c1,11.1%
13,CCc1ncc(C(=O)N2CC(N3CCCCC3)C2)cn1,13.9%
14,CN1CCC(N(C)CCC(=O)N2CCC(Oc3ccc(Cl)cc3)CC2)C1 (stereo not given),67.4%
15,CC(C)NC(=O)CC1CC2(CCN(S(C)(=O)=O)CC2)c2ccccc21 (stereo not given),18.5%
16,O=C(N1CCCC1)N1CCN(CC2CC2)c2ncccc2C1,20.5%
17,Fc1ccc(CN2CCCC3(COCCN(Cc4c[nH]nn4)C3)C2)cc1 (stereo not given),61.5%
18,CC(C)N1[C@H](Cn2cncn2)C[C@@H]2CN(Cc3ccsc3)CC[C@@H]21,47.5%
19,Cc1cc(C(=O)N2CCC(CCC(=O)NCCN(C)C)CC2)ccc1O,-21.9%
20,Cc1ccccc1CC(=O)N(C)CC1(O)CCCN(c2ccccn2)C1 (stereo not given),-10.5%
21,Cc1ccc(C(CC(=O)O)NC(=O)CCc2cccs2)cc1 (stereo not given),31%
22,CCOCCC(=O)Nc1cccc(Cl)c1COC,33.7%

row,SMILES,INHIBITION
1,c1ccc(Cc2noc(CN3CCc4cncnc4C3)n2)cc1,19.6%
2,O=C(c1cnccn1)N1C[C@H]2CC[C@@H](C1)N(C(=O)Cc1ccsc1)C2,28.5%
3,Cc1cc(C(=O)N2C[C@H](c3ccccc3)[C@@H](N)C2)c2ccc(F)cc2n1,13%
4,COc1ccc(C(=O)Nc2cc(CC(C)C)nn2C)cc1,22.3%
5,CCNc1cc2c(nn1)CCN(C(=O)c1ccc(C(N)=O)cc1)C2,41.65%
6,COc1ccc(OC)c2c(C)cc(N(C)CCCO)nc12,51.1%
7,c1c2c(nn1CC1CCOCC1)C(CNC1CCOCC1)OCC2 (stereo not given),-44.2%
8,CC(C)c1nc(C2CCCN2C(=O)c2nccnc2N)no1 (stereo not given),61.1%
9,Cc1nc(CO[C@@H]2CN(Cc3cccs3)[C@@H]3COC[C@@H]32)cs1,-33.3%
10,Cc1cc(C(=O)N(C)C)nc(C2(C)CCCN2c2ccnc(C)n2)n1 (stereo not given),-41.025%
11,Nc1nc2c(c(NCc3ccc(C(=O)N4CCCC4)cc3)n1)CCCC2,63.8%
12,O=C1NCCN1C1CCCN(Cc2coc(-c3ccc(F)cc3)n2)C1 (stereo not given),75.2%
13,CC(C)c1nc(CN(CC(N)=O)C(C)C)cs1,31.8%
14,Cc1cc(C)c2c(NCC3(O)CCCCC3)ncnc2n1,36.6%
15,O=C(c1ccoc1)N1CC[C@@H]2O[C@H](COCc3ccccn3)CC[C@@H]21,34.1%
16,CCN(CC)c1ccc2ccc(C(=O)N3CCCCO3)cn12,68.9%
17,Cc1nc(C2CCCN2Cc2nc(C3CC3)no2)no1 (stereo not given),26.9%
18,CC(C)=CCN1C[C@@H]2CC[C@H]1CN(C(=O)c1ccc(S(N)(=O)=O)cc1)C2,39.4%
19,CCCc1noc(CCC(=O)N2CCCC2c2ccc(OC)cc2)n1 (stereo not given),0.914%
20,CC(C)NC(=O)N1CC(=O)c2sc(Nc3ccc(C#N)cc3)nc2C1,61.9%
21,Cc1ccnc(NCCSc2nccn2C)n1,65.6%
22,CCOc1cc(C)nc(N2CCN(C(=O)c3ccncc3)CC2)n1,33.8%

row,SMILES,INHIBITION
1,COc1ccc(C(=O)NCC(c2cccn2C)N2CCCC2)c(OC)c1 (stereo not given),-11.1%
2,COCC(=O)NC[C@]12COC[C@H]1CN(Cc1ccc3c(c1)OCO3)C2,0.453%
3,Nc1nccnc1C1CN(Cc2ccc(OCC(=O)O)cc2)CCO1 (stereo not given),-22.5%
4,COc1cc2nc(C)n(CC(=O)NCCO)c(=O)c2cc1OC,4.82%
5,COCCCN1CCN(CC2CCCO2)CC1 (stereo not given),17.5%
6,O=C(C1CCOC1)N1CCN(CC2CC2)c2ccccc21 (stereo not given),42.8%
7,CCC(O)Cn1cc(C2=CCN(Cc3cc(O)nc(C)n3)CC2)cn1 (stereo not given),52%
8,N#Cc1c(Cl)nsc1NCCN1CCOCC1,39.9%
9,C[C@H](O)CNc1cc(-c2cn[nH]c2)ncn1,24.8%
10,O=C(c1cscn1)N1CCC(O)(Cn2ccc3ccncc32)CC1,17.1%
11,O=C(O)c1nnn(-c2ccc(Cl)c(C(F)(F)F)c2)c1-c1ccncc1,-5.59%
12,CC1CCCCN1CCNC(=O)c1ccn(-c2ccccc2)n1 (stereo not given),7.12%
13,CC/C(C)=C/CCN1CCN(C)C2(CCNC(=O)CC2)C1 (stereo not given),35.9%
14,CN1CCC(N(C)C(=O)c2cnn(-c3ccccc3Br)c2N)CC1,27.3%
15,CN(Cc1cccnc1)Cc1cncc2c1CCN(c1ccccn1)C2,51.2%
16,Cc1ccc(S(=O)(=O)N(CCO)C2CC2)cc1N(C)C,21.3%
17,CCCNC(=O)c1nn(CC)cc1NC(=O)C(C)n1ncc(Cl)c1C (stereo not given),8.49%
18,Cc1ccccc1CNCc1cc(Cl)ccc1O,15%
19,Oc1ccc(C2Nc3ccccc3C3=NCCCN32)cc1 (stereo not given),36.4%
20,COCC(C)NC(=O)c1cncc(Br)c1 (stereo not given),-26.4%
21,CCCc1noc(C(C)N2CCN(c3ccc(C#N)cn3)CC2)n1 (stereo not given),5.23%
22,CCn1cc(NC(=O)C2CCC(=O)N2Cc2ccco2)cn1 (stereo not given),20.4%
